Compound activity: PubChem, National Center for Advancing Translational Sciences (NCATS)
Rows were chosen to be rich in hits. Some 10% of all compounds tested hit in one or more screens of this group.
Sfp PPTase inh = qHTS Assay for Inhibitors of Bacillus subtilis Sfp phosphopantetheinyl transferase (PPTase); AID 1490, 2009; Potency, µM, without a hit: largest response in the series, negative = inhibition, usual class: inhibitors; Biochemical Sfp PPTase activity, qHTS; 4'-phosphopantetheinyl transferase ffp (Bacillus subtilis), Q9F4F7; 310,000 compounds, 3.5% hits;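 also: the enzyme is Sfp with the accession as filed and its product quenches rhodamine fluorescence; potency is read from the fitted curve at half-maximal effect; 0% = enzyme reaction without inhibitor and -100% = no enzyme wells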
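Fluorescence-quenching assay with 15 nM Sfp, 5 uM rhodamine-CoA and 12.5 uM BHQ-2-labelled ybbR peptide in pH 7.6 Hepes/MgCl2 buffer. Enzyme was pre-incubated with compound for 15 min at room temperature. Rate was taken from the 30-min fluorescence change (525/598 nm).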
MmCpn inh = Inhibitors of TCP-1 ring complex (TRiC) of Methanococcus maripaludis (MmCpn): qHTS; purified Mm-Cpn ATPase, ADP Transcreener TR-FRET; 330,000 compounds, 0.031% hits; Chaperonin Mm-Cpn (Methanococcus maripaludis); Potency, µM (series often up to 76.9 µM), for inactives: top-dose activity, negative = inhibition, hits mostly inhibitors; also: potency is read from the fitted curve at half-maximal effect; nearly all actives have a fitted effect of over 80% in size
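Purified archaeal Mm-CPN (25nM final) preincubated 10 min at 37degC with compound, then 10uM ATP for 30 min at 37degC; ADP measured by HTRF Transcreener TR-FRET; buffer 30 mM TRIS pH 7.4, 100mM KCl, 5mM MgCl2, 1mM DTT.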
G9a inh = qHTS Assay for Inhibitors of Histone Lysine Methyltransferase G9a | Histone-lysine N-methyltransferase EHMT2 (Homo sapiens), Q96KQ7 | G9a H3K9 monomethylation, AlphaScreen, 2 h | Potency, µM (top dose mostly 102 µM), inactives show at the top dose activity, negative = inhibition, hits mostly inhibitors | 350,000 compounds, 8.8% hits | AID 504332, 2011; also: potency is read from the fitted curve at half-maximal effect; nearly all actives have a fitted effect of over 75% in size
Target sequence (Q96KQ7 913-1193 limits assumed): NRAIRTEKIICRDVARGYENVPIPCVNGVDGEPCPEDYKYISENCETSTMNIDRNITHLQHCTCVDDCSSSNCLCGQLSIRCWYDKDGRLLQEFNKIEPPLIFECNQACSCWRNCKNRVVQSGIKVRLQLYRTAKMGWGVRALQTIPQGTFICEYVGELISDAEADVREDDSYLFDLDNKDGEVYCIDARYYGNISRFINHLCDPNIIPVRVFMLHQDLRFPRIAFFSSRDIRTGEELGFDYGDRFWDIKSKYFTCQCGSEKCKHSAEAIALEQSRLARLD
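Using a bead-based AlphaScreen, monomethylated H3K9 product from 2 h room-temperature reactions (G9a 20 nM, peptide 500 nM, SAM 20 uM) was detected with 0.5 ug/mL rabbit anti-H3K9me1 antibody.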
PLK1 PBD block = qHTS for Inhibitors of PLK1-PDB (polo-like kinase 1 - polo-box domain): Primary Screen. Serine/threonine-protein kinase PLK1 (Homo sapiens), P53350. Plk1 PBD binding of FITC phosphopeptide, fluorescence polarization. Potency, µM, without a hit: max response, negative = inhibition, actives largely listed as inhibitors. 360,000 compounds, 2.8% hits; also: potency is read from the fitted curve at half-maximal effect; series mostly up to about 57 µM; nearly all actives have a fitted effect of over 65% in size
CCT chaperon mod = High-Throughput Screening for Modulators of Cytosolic Chaperonin Activity; purified chaperonin ATPase assay, HTRF ADP detection, 30 min; activity change, % (concentration not given with the values), hits read low; 360,000 compounds, 0.3% hits; in the data active = activity change below about -30%
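First, chaperonin was dispensed at 40 nM or 20 nM final depending on batch activity. Next, compounds were pinned at 76 uM and ATP added at 10 uM. After 30 min at 37 °C, ADP detection reagents ran 30 min at ambient temperature.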
VDR inh = Inhibitors of the vitamin D receptor (VDR): qHTS; Potency, µM, for inactives: max response, negative = inhibition, most hits filed as inhibitors; AID 504847, 2011; 400,000 compounds, 0.93% hits; VDR-SRC2-3 peptide fluorescence polarization, 2 h; also: potency is read from the fitted curve at half-maximal effect
Target sequence (P11473 whole entry, looked up): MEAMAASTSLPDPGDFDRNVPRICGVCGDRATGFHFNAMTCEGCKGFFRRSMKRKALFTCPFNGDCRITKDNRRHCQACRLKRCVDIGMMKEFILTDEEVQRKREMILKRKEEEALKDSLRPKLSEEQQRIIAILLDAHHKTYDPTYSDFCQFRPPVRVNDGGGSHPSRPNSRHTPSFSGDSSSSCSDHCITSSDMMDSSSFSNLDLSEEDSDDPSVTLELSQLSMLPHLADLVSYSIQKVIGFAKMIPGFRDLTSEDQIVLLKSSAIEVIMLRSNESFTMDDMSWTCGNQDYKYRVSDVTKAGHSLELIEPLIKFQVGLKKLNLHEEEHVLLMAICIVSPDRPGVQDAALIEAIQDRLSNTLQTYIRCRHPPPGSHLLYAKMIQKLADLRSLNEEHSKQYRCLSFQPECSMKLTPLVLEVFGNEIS
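Two reagent solutions held at 4 deg C in the dark were dispensed, compounds pinned at 23 nl, and the mixture incubated 2 h at room temperature. Read-out: fluorescence polarization of VDR–SRC2-3 peptide binding.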
Starred values were filed as active, the others as inactive; u = inconclusive; x = not tested or not shown; [ ] = remark or other dose. Unless noted, calls follow the shape of the dose curve; as a rule, active = well fitted curve in the direction sought with a large enough effect; inconclusive = small, poorly fitted or top-dose-only effect, or another doubt; inactive = no such curve, though single readings can be large; an effect the other way counts as inactive or inconclusive. Unless noted, % is scaled to controls: 0 for no effect and ±100 for the full control effect.

SMILES	Sfp PPTase inh	MmCpn inh	G9a inh	PLK1 PBD block	CCT chaperon mod	VDR inh
CCOC(=O)C1CCN(C(=O)c2cc3cc4ccc(C)cc4nc3o2)CC1	3%	-1%	79µM*	-2%	-1	3%
Cc1cc(C)c(C(=O)CSc2nnc(N)s2)c(C)c1	8%	3%	25µM*	-3%	-1	-12%
COC(=O)c1sc(S(=O)(=O)Nc2c(C)nn(C)c2C)c(C(=O)OC)c1C	x	1%	56µM*	0%	-2	11%
O=C(c1ccccc1)N1CCN(CC(O)Cn2ccc3ccccc32)CC1 (configuration not stated)	-25%	-4%	11µM*	0%	-1	26%
COc1ccc(OCC(O)Cn2cnc(-c3ccc(Br)cc3)c2)cc1 (configuration not stated)	5%	0%	18µM*	-8%	-2	-15%
CN1CCN(C(CNC(=O)c2c(F)cccc2F)c2ccc3c(c2)OCO3)CC1 (configuration not stated)	x	x	2%[59 µM]	x	x	-14%
COc1ccc(-n2nc(C(=O)NCC(=O)N3CCCC3)c3ccccc3c2=O)c(OC)c1	21%	-13%	9%[59 µM]	-9%	-3	-5%
COc1ccc(Cl)cc1C(=O)Nc1sc2c(c1C(=O)OC(C)C)CCCC2	x	x	-19%[59 µM]	x	x	-6%
Cc1cccc(NC(=O)CN2CCCCCC2)c1	-23%	-1%	14µM*	2%	0	19%
CC(NC(=O)Cn1nc(C(=O)O)c2ccccc2c1=O)c1ccccc1 (configuration not stated)	10%	1%	u	30µM*	-1	-15%
COc1ccccc1Nc1ccc(N)cc1	-15%	-7%	13µM*	-21%	-2	-3%
CCOc1cc(/C=C(/C#N)c2nc3ccccc3[nH]2)ccc1OCc1ccc(C(=O)O)o1	-30%	-1%	71µM*	-18%	2	-10%
C#CCOCCOCCOCCNc1nc(N2CCN(C(=O)[C@H]([C@@H](C)CC)n3cc(CCCN=C(N)N)nn3)CC2)nc(N2CCN(C(=O)[C@H](CCCCN)n3cc(CCC(=O)O)nn3)CC2)n1	3%	0%	50µM*	1%	-3	20%
Cc1nnc(C)n1/N=C/c1cccc([N+](=O)[O-])c1	7%	-1%	2%	-1%	-1	2%
O=C(CN1CCCC1)Nc1ccc2c(c1)CCC2	-5%	-3%	25µM*	-7%	2	-3%
CC(=O)c1ccc(N2CC(C)(C)C2=O)cc1	8%	-5%	0%	-4%	2	0%
CCOc1c(Br)cc(CNC2CCCCCCC2)cc1OC	9%	5%	-41%	-12%	-3	-17%
O=[N+]([O-])c1cc2ccccc2c(O)c1O	x	x	x	5.3µM*	2	x
CCS(=O)(=O)NCCc1csc2nc(-c3ccc(OC)cc3)nn12	x	x	3%[59 µM]	x	x	12%
CCOC(=O)N/N=C/c1ccc(OC)c(O)c1	-22%	3%	24%	-2%	0	-22%
O=C(O)/C=C/C(=O)NNC(=O)c1ccccc1Br	56µM*	-2%	11%[0.0925 µM]	-7%	-3	-12%
COc1ccccc1-c1cc(C(=O)NCCN2CCOCC2)no1	16%	-1%	-30%	-8%	-2	-12%
C=C1CC2COC(=O)C2(Cc2ccc3ccccc3c2)C1 (configuration not stated)	-6%	x	x	x	x	-18%
CCCCOc1ccccc1C(=O)N(Cc1sccc1C)C1CCS(=O)(=O)C1 (configuration not stated)	x	x	-7%[59 µM]	x	x	10%
CCOC(=O)C(=O)NCc1ccc(/C=C2/N=C(C)C(C(=O)OCC)=C2O)o1	22µM*	-5%	x	-18%	-1	-24%
SMILES	Sfp PPTase inh	MmCpn inh	G9a inh	PLK1 PBD block	CCT chaperon mod	VDR inh
Cc1nc(-c2ccc(F)cc2)sc1CCNC(=O)c1cccs1	x	x	18%[59 µM]	x	x	1%
c1ccc(NCc2nc3ccccc3n2CCOc2ccccc2)cc1	2%	-1%	u	0%	-1	5%
COC(=O)c1sc2cccc(F)c2c1S(=O)(=O)Nc1ccc(C)cc1Cl	x	x	-50%[59 µM]	x	x	9%
O=C(O)c1ccccc1-c1ccccc1C(=O)Nc1ccc(-c2nc3cc(Cl)ccc3o2)cc1	7%	0%	4%[59 µM]	21µM*	0	-27%
O=C(NCC(c1ccco1)N1CCCCC1)c1ccc(S(=O)(=O)Nc2ccccc2)cc1 (configuration not stated)	x	-2%	3%	3%	0	9%
COc1cc(C=NNc2ccccc2)ccc1OC(=O)c1ccccc1	x	x	x	-5%	1	x
CNS(=O)(=O)c1cc(-c2nnc(Nc3cc(C)ccc3C)c3ccccc23)ccc1C	x	x	u	x	x	-4%
COc1ccc(N/C(=C(/C(Cl)=C(Cl)Cl)[N+](=O)[O-])n2nnc3ccccc32)cc1	u	-5%	11µM*	x	x	x
C[N+]12CCCCC1[C@@H](CO)CCC2 (some centres not stated)	3%	2%	50µM*	1%	-3	0%
COc1cc(/C=C2/C(=O)NN(c3ccc(C)c(Cl)c3)C2=O)cc([N+](=O)[O-])c1O	4%	1%	11µM*	u	-1	u
COc1ccc(C[C@@H]2CN3C(=NC[C@@H]3C)N2C[C@H](C)NC(=O)CCC2CCCCC2)cc1	50µM*	x	u	-8%	2	-5%
CCCCc1nn2c(C)c(-c3ccc(OCC)cc3)nc2s1	x	x	9%[59 µM]	x	x	7%
C[C@@]12CC[C@@H]3c4ccc(O)cc4CC[C@H]3[C@H]1CC[C@H]2O	4%	x	-4%[21.5 µM]	x	x	2%
O=S(=O)(c1ccc(-c2cc(C(F)(F)F)on2)s1)N1CCN(c2cccc(Cl)c2)CC1	x	x	u	x	x	5%
